Laboratory results taken from PubChem BioAssay AID1159580 (chemical genetic matrix, 2015).
“And” between values parts separate entries of the source, which are not always exact repeats. Equal values may be shown once. Among all 5,500 compounds or so, about 2,000 (36%) were called active. Another 18% or so got no clear call; they are omitted. Cut-off read from the data, not from the text of the source: active = normalized growth mostly below about 0.91 (no sharp cut-off); inconclusive = no clear call, values can overlap the other calls; inactive = mostly above about 0.92. Some of the results follow.

Assay: chemical genetic growth profiling, strain panel (AID 1159580);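 note: tested at 20 µM; growth read once vehicle control cultures reached saturation at 30 °C; 1 = growth at the plate median or of vehicle wells; lower values mean less growth of the strain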
Conditions: S. cerevisiae deletion strains, growth OD

Measured: normalized growth

CN(C)c1ccc(C(=C2C=CC(=[N+](C)C)C=C2)c2ccc(N(C)C)cc2)cc1
active: locus YAL013W, strain DEP1, stronger effect = lower value 0.362 | locus YAL021C, strain ccr4, stronger effect = lower value 0.479 | locus YAL026C, strain drs2, stronger effect = lower value 0.563 | locus YAL030W, strain snc1, stronger effect = lower value 0.453 | locus YBL061C, strain skt5, stronger effect = lower value 0.535 | locus YBR009C, strain hhf1, stronger effect = lower value 0.486 | locus YBR021W, strain FUR4, stronger effect = lower value 0.603 | locus YBR023C, strain chs3, stronger effect = lower value 0.506 | locus YBR171W, strain sec66, stronger effect = lower value 0.717 | locus YBR229C, strain ROT2, stronger effect = lower value 0.353 | locus YBR231C, strain swc5, stronger effect = lower value 0.551 | locus YBR279W, strain paf1, stronger effect = lower value 0.463 | locus YCL011C, strain gbp2, stronger effect = lower value 0.524 | locus YCL016C, strain dcc1, stronger effect = lower value 0.473 | locus YCL029C, strain bik1, stronger effect = lower value 0.507 | locus YCL069W, strain vba3, stronger effect = lower value 0.57 | locus YCR088W, strain abp1, stronger effect = lower value 0.563 | locus YDL005C, strain med2, stronger effect = lower value 0.67 | locus YDL035C, strain GPR1, stronger effect = lower value 0.317 | locus YDL040C, strain nat1, stronger effect = lower value 0.48 | locus YDL074C, strain BRE1, stronger effect = lower value 0.492 | locus YDL101C, strain DUN1, stronger effect = lower value 0.397 | locus YDL185W, strain tfp1, stronger effect = lower value 0.433 | locus YDL192W, strain arf1, stronger effect = lower value 0.462 | locus YDR001C, strain nth1, stronger effect = lower value 0.562 | locus YDR069C, strain doa4, stronger effect = lower value 0.61 | locus YDR101C, strain arx1, stronger effect = lower value 0.486 | locus YDR137W, strain rgp1, stronger effect = lower value 0.77 | locus YDR159W, strain sac3, stronger effect = lower value 0.75 | locus YDR162C, strain NBP2, stronger effect = lower value 0.316 | locus YDR297W, strain sur2, stronger effect = lower value 0.537 | locus YDR318W, strain mcm21, stronger effect = lower value 0.487 | locus YDR334W, strain swr1, stronger effect = lower value 0.578 | locus YDR335W, strain msn5, stronger effect = lower value 0.577 | locus YDR388W, stronger effect = lower value 0.435 | locus YDR392W, strain spt3, stronger effect = lower value 0.658 | locus YDR502C, strain sam2, stronger effect = lower value 0.534 | locus YEL003W, strain gim4, stronger effect = lower value 0.547 | locus YEL037C, strain rad23, stronger effect = lower value 0.565 | locus YEL061C, strain CIN8 (second series), stronger effect = lower value 0.569 | locus YEL061C, strain CIN8, stronger effect = lower value 0.347 | locus YER015W, strain faa2, stronger effect = lower value 0.574 | locus YER016W, strain bim1, stronger effect = lower value 0.494 | locus YER110C, stronger effect = lower value 0.586 | locus YER111C, strain swi4, stronger effect = lower value 0.744 | locus YER155C, strain BEM2 (second series), stronger effect = lower value 0.826 | locus YER155C, strain BEM2, stronger effect = lower value 0.411 | locus YER167W, strain BCK2, stronger effect = lower value 0.334 | locus YFR010W, strain ubp6, stronger effect = lower value 0.614 | locus YGL078C, strain dbp3, stronger effect = lower value 0.493 | locus YGL086W, strain mad1, stronger effect = lower value 0.406 | locus YGL167C, strain pmr1, stronger effect = lower value 0.59 | locus YGL173C, strain kem1, stronger effect = lower value 0.637 | locus YGL227W, strain vid30, stronger effect = lower value 0.561 | locus YGL240W, strain doc1, stronger effect = lower value 0.618 | locus YGL248W, strain PDE1, stronger effect = lower value 0.345 | locus YGL253W, strain hxk2, stronger effect = lower value 0.465 | locus YGR078C, strain PAC10, stronger effect = lower value 0.321 | locus YGR135W, strain pre9, stronger effect = lower value 0.509 | locus YGR229C, strain SMI1, stronger effect = lower value 0.363 | locus YGR252W, strain gcn5, stronger effect = lower value 1.33 [resistant] | locus YHR013C, strain ard1, stronger effect = lower value 0.747 | locus YHR027C, strain rpn1, stronger effect = lower value 0.525 | locus YHR079C, strain IRE1 (second series), stronger effect = lower value 0.476 | locus YHR079C, strain IRE1, stronger effect = lower value 1.26 [resistant] | locus YHR094C, strain hxt1, stronger effect = lower value 0.455 | locus YHR129C, strain ARP1, stronger effect = lower value 0.366 | locus YHR142W, strain chs7, stronger effect = lower value 0.638 | locus YHR200W, strain rpn10, stronger effect = lower value 0.459 | locus YIL066C, strain RNR3, stronger effect = lower value 0.346 | locus YIL073C, strain SPO22, stronger effect = lower value 0.67 | locus YIL125W, strain kgd1, stronger effect = lower value 0.505 | locus YIR030C, strain dcg1, stronger effect = lower value 0.493 | locus YJL092W, strain hpr5, stronger effect = lower value 0.548 | locus YJL095W, strain BCK1 (second series), stronger effect = lower value 0.525 | locus YJL115W, strain asf1, stronger effect = lower value 0.651 | locus YJL129C, strain trk1, stronger effect = lower value 0.795 | locus YJL134W, strain LCB3, stronger effect = lower value 0.349 | locus YJL154C, strain vps35, stronger effect = lower value 0.551 | locus YJL164C, strain tpk1, stronger effect = lower value 0.548 | locus YJL166W, strain qcr8, stronger effect = lower value 0.478 | locus YJL168C, strain set2, stronger effect = lower value 0.448 | locus YJL187C, strain SWE1 (second series), stronger effect = lower value 0.333 | locus YJL187C, strain SWE1, stronger effect = lower value 0.521
0.364 (active) and 1.08 (inactive): locus YHR030C, strain SLT2, stronger effect = lower value
inactive: locus YDR195W, strain ref2 1.06
0.406 (active) and 1.08 (inactive): locus YJL095W, strain BCK1, stronger effect = lower value
